From PubChem BioAssay
Most compounds without a hit are left out; they make up all but 1.3% or so of the library.
cardiac RTF act = cardiac RTF calcium sensitization | P19429+P45379 | 0.24% of 340,000 active | AID 493008 | activation, % at 7.2 µM | IANBD-labeled TnC RTF fluorescence at EC20 calcium; 0% EC20 calcium, 100% full calcium;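 active = activation above the mean over all tested compounds plus 3 SD, cut at about 30% in these data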;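 note: rise in fluorescence read as greater calcium sensitivity of cardiac thin filaments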
CRFR2-BP antag = antagonists of CRF-binding protein/CRF-R2 receptor complex; HEK293 CRF-R2/CRF-BP, CRF-induced calcium fluorescence; inhibition, % at 11.8 µM; 0.59% of 350,000 active; AID 588475;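 active = inhibition of the ligand-induced calcium signal above about 50% at the single tested concentration, limit read from the data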
Cardiac RTF inh = cardiac RTF calcium desensitization; inhibition, % at 7.15 µM; 0.12% of 340,000 active; IANBD-labeled cardiac RTF, Ca2+ fluorescence;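 active = inhibition above the mean inhibition of all tested compounds plus 3 SD, cut at about 17% in these data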;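 note: assay run at fixed EC70 calcium of 1.6 mM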
CRFR2-BP ag = CRF-BP/CRF-R2 complex agonism | activation, % at 13.2 µM | 0.46% of 350,000 active | HEK293 CRF-R2/CRF-BP, calcium dye fluorescence (FLIPR); percent of saturating CRF peptide response | AID 588473;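 active = activation of at least 50%, plus an integration ratio under a set limit after plate pattern correction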
RTF inh confirm = cardiac RTF calcium sensitivity inhibition, confirmation; inhibition, % at 7.15 µM; 8% of 360 active; reconstituted cardiac thin filaments, calcium sensitivity fluorescence; shares compounds with Cardiac RTF inh; AID 504635; in the data active = inhibition above about 18%
Of the large screens only hits and unclear results are named; the others gave an inactive call (follow-up assays come after a bar, where shown); ! = not confirmed by another sample.

Oc1ccc2c3c1O[C@H]1c4oc5ccccc5c4C[C@@]4(O)[C@@H](C2)N(CC2CC2)CC[C@]314	Cardiac RTF inh 26.9 | RTF inh confirm inactive
O=P(O)(Oc1ccccc1)OC(c1ccccc1)C(F)(F)F (stereo unspecified)	none
Cc1c(N=Cc2c(O)n(CCc3ccc(F)cc3)c(=O)[nH]c2=O)c(=O)n(-c2ccccc2)n1C	none
Cc1cccc(CN(C)C)c1OC(=O)N(C)C	Cardiac RTF inh 34.2 | RTF inh confirm inactive
Oc1ccc2c3c1O[C@H]1c4[nH]c5ccccc5c4C[C@@]4(O)[C@@H](C2)N(CC2CC2)CC[C@]314	none
CC1Oc2cc3c(-c4c(O)cc(O)c5c(O)c6c(cc45)OC(C)C(C)C6=O)c(O)cc(O)c3c(O)c2C(=O)C1C (stereo unspecified)	none
CCOc1cc2c(cc1OCC)-n1cccc1C(c1ccc(OC)cc1)NC2 (stereo unspecified)	none
CN1CCN(c2nc(N)c(Br)c(Cl)n2)CC1	none
CC(C)(C)c1o[nH]c(=O)c1CC(N)C(=O)O (stereo unspecified)	Cardiac RTF inh 20.9 | RTF inh confirm inactive
CN(C)C1C(=O)C(C(N)=O)=C(O)C2(O)C(=O)C3=C(O)c4c(O)cccc4C(C)(O)C3C(O)C12 (stereo unspecified)	Cardiac RTF inh 30.4 | RTF inh confirm inactive
CC12CC3CC(C)(C1)CC(N)(C3)C2	Cardiac RTF inh 17.3! | RTF inh confirm inactive
